# Experimental data as given in PubChem BioAssay (NCI).
# This is part of a sample that, as a whole, favours compounds with a hit. Of some 79,000 tested, about 15% had one in any assay. Unmarked numbers belong to inactive results. Activity calls are given as the source filed them. Rule as the data show it: active = growth inhibition above about 70%; inactive = the rest.
# Experiments:
# [1] = NCI Yeast Anticancer Drug Screen. Data for the rad52 strain (AID 147);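 also: 0% = growth of vehicle-treated control cultures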; details: S. cerevisiae rad52 mutant growth inhibition, active compounds read high
# Outline: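 Yeast strain carrying a DNA damage repair alteration was exposed to test compounds. Growth inhibition was measured relative to vehicle-treated controls.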
# [2] = NCI Yeast Anticancer Drug Screen. Data for the wt1 strain (AID 149);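 also: 0% = growth of vehicle-treated wt1 cultures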; details: S. cerevisiae wt1 strain (SPY 50644) growth inhibition, active compounds read high
# Outline: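 Using yeast strain wt1, compound-induced growth inhibition was determined against vehicle-treated cultures.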
# [3] = NCI Yeast Anticancer Drug Screen. Data for the rad50EPP+ strain (AID 151);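 also: 0% = growth of vehicle-treated control cultures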; details: S. cerevisiae rad50 mutant strain, active compounds read high
# Outline: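 Yeast strain carrying rad50 alteration (rad50EPP+) exposed to compounds; growth inhibition measured relative to vehicle-treated controls.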
# [4] = NCI Yeast Anticancer Drug Screen. Data for the rad50 strain (AID 155);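 also: 0% = growth of vehicle-only cultures of the same strain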; details: S. cerevisiae rad50 strain growth inhibition, active compounds read high
# Outline: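 Relative growth inhibition (compound vs vehicle) was measured in yeast with a defined repair-gene alteration.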
# [5] = NCI Yeast Anticancer Drug Screen. Data for the mec2-1 strain (AID 157); details: S. cerevisiae mec2-1 strain, active compounds read high
# Outline: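 mec2-1 yeast strain, carrying an alteration in DNA damage repair or cell cycle control, was exposed to compounds; growth inhibition was measured relative to vehicle-treated controls.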
# [6] = NCI Yeast Anticancer Drug Screen. Data for the rad14 strain (AID 159);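 also: 0% = growth of vehicle-treated control cultures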; details: S. cerevisiae rad14 strain growth inhibition, active compounds read high
# Outline: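 Screen for anticancer potential: a yeast strain altered in DNA damage repair is grown with compound, and reduced growth is quantified against vehicle controls.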
# [7] = NCI Yeast Anticancer Drug Screen. Data for the sgs1 mgt1 strain (AID 161);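 also: 0% = growth of cultures given vehicle only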; details: S. cerevisiae sgs1 mgt1 strain, active compounds read high
# Outline: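 Growth of a repair-deficient yeast mutant was monitored after compound treatment and expressed as inhibition relative to vehicle-treated cultures.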
# [8] = NCI Yeast Anticancer Drug Screen. Data for the CLN2oe strain (AID 163);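 also: 0% = growth of vehicle-only control cultures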; details: S. cerevisiae CLN2oe strain, active compounds read high
# Outline: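 Yeast cells carrying a defined cell-cycle control alteration were exposed to test compounds. Growth inhibition was scored against vehicle-treated control cultures.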
# [9] = NCI Yeast Anticancer Drug Screen. Data for the cln2 rad14 strain (AID 165);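 also: 0% = growth equal to vehicle treated cultures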; details: S. cerevisiae cln2 rad14 strain, active compounds read high
# Outline: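 Yeast carrying cln2 and rad14 alterations (cell cycle control and DNA damage repair) were exposed to compounds. Growth inhibition was measured against vehicle-treated controls.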
# [10] = NCI Yeast Anticancer Drug Screen. Data for the wt2 strain (AID 169);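 also: 0% = growth of vehicle-treated yeast cultures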; details: S. cerevisiae wt2 strain growth inhibition, active compounds read high
# Outline: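 Yeast cells were exposed to test compounds, and growth inhibition was measured relative to vehicle-treated controls.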
# [11] = NCI Yeast Anticancer Drug Screen. Data for the mlh1 strain (AID 171);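 also: 0% = growth of vehicle-treated control cultures of the same strain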; details: S. cerevisiae mlh1 strain growth inhibition, active compounds read high
# Outline: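 Yeast carrying a defined genetic alteration in DNA damage repair or cell cycle control were exposed to test compounds. Growth inhibition was measured relative to vehicle-treated controls.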
# [12] = NCI Yeast Anticancer Drug Screen. Data for the sgs1 strain (AID 173);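 also: 0% = growth of vehicle-only control cultures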; details: S. cerevisiae sgs1 mutant, active compounds read high
# Outline: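 Yeast mutant strains carrying defined defects in DNA damage repair or cell cycle control were exposed to test compounds. Growth inhibition was scored against vehicle-treated controls.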
# [13] = NCI Yeast Anticancer Drug Screen. Data for the mlh1 rad18 strain (AID 175); details: S. cerevisiae mlh1 rad18 strain growth inhibition, active compounds read high
# Outline: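 Growth inhibition of the yeast strain was measured after compound exposure and expressed relative to vehicle-treated controls. The strain carries defined defects in DNA damage repair.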
# [14] = NCI Yeast Anticancer Drug Screen. Data for the rad18 strain (AID 177); details: S. cerevisiae rad18 mutant growth inhibition, active compounds read high
# Outline: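 Yeast carrying a defined DNA damage repair alteration were exposed to compounds. Growth inhibition was expressed relative to vehicle-treated controls.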
# [15] = NCI Yeast Anticancer Drug Screen. Data for the mgt1 strain (AID 153); details: S. cerevisiae mgt1 mutant growth inhibition, active compounds read high
# Outline: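 Yeast mgt1 strain (DNA repair/cell-cycle alteration panel) exposed to compounds; growth inhibition measured relative to vehicle-treated controls.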
# [16] = NCI Yeast Anticancer Drug Screen. Data for the bub3 strain (AID 167); details: S. cerevisiae bub3 mutant strain, active compounds read high
# Outline: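 Screening used yeast with an engineered genetic alteration affecting cell cycle control. Compound-exposed cultures were compared with vehicle cultures, and reduced growth was taken as inhibition.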
# [17] = at 5.0 µM (retest, dose inferred, filed as 0.5)
# [18] = at 50.0 µM (retest, dose inferred, filed as 5.0)
structure (smiles),measurement,setting,value
Cc1c([N+](=O)[O-])oc2ccc3ccccc3c12,growth inhibition,[1]; at 1.2 µM,23%
same,growth inhibition,[1]; at 3.7 µM,50%
same,growth inhibition,[1]; at 11.0 µM,86% (active)
same,growth inhibition,[1]; at 33.0 µM,94% (active)
same,growth inhibition,[1]; at 100.0 µM,92% (active)
same,growth inhibition,[2]; at 1.2 µM,2%
same,growth inhibition,[2]; at 3.7 µM,2%
same,growth inhibition,[2]; at 11.0 µM,4%
same,growth inhibition,[2]; at 33.0 µM,11%
same,growth inhibition,[2]; at 100.0 µM,21%
same,growth inhibition,[3]; at 1.2 µM,26%
same,growth inhibition,[3]; at 3.7 µM,50%
same,growth inhibition,[3]; at 11.0 µM,79% (active)
same,growth inhibition,[3]; at 33.0 µM,91% (active)
same,growth inhibition,[3]; at 100.0 µM,88% (active)
same,growth inhibition,[4]; at 1.2 µM,26%
same,growth inhibition,[4]; at 3.7 µM,48%
same,growth inhibition,[4]; [17],70% (active)
same,growth inhibition,[4]; at 11.0 µM,69%
same,growth inhibition,[4]; at 33.0 µM,88% (active)
same,growth inhibition,[4]; [18],90% (active)
same,growth inhibition,[4]; at 50.0 µM,87% (active)
same,growth inhibition,[4]; at 100.0 µM,92% (active)
same,growth inhibition,[5]; at 1.2 µM,6%
same,growth inhibition,[5]; at 3.7 µM,6%
same,growth inhibition,[5]; [17],18%
same,growth inhibition,[5]; at 11.0 µM,21%
same,growth inhibition,[5]; at 33.0 µM,51%
same,growth inhibition,[5]; [18],90% (active)
same,growth inhibition,[5]; at 50.0 µM,94.8% (active)
same,growth inhibition,[5]; at 100.0 µM,91% (active)
same,growth inhibition,[6]; at 1.2 µM,43%
same,growth inhibition,[6]; at 3.7 µM,84% (active)
same,growth inhibition,[6]; at 11.0 µM,86% (active)
same,growth inhibition,[6]; at 33.0 µM,96% (active)
same,growth inhibition,[6]; at 100.0 µM,93% (active)
same,growth inhibition,[7]; [17],76% (active)
same,growth inhibition,[7]; [18],92% (active)
same,growth inhibition,[7]; at 50.0 µM,84.4% (active)
same,growth inhibition,[8]; at 1.2 µM,-6%
same,growth inhibition,[8]; at 3.7 µM,-8%
same,growth inhibition,[8]; at 11.0 µM,-6%
same,growth inhibition,[8]; at 33.0 µM,3%
same,growth inhibition,[8]; at 100.0 µM,6%
same,growth inhibition,[9]; [17],81% (active)
same,growth inhibition,[9]; [18],96% (active)
same,growth inhibition,[9]; at 50.0 µM,97% (active)
same,growth inhibition,[10]; at 1.2 µM,1%
same,growth inhibition,[10]; at 3.7 µM,2%
same,growth inhibition,[10]; at 11.0 µM,6%
same,growth inhibition,[10]; at 33.0 µM,14%
same,growth inhibition,[10]; at 100.0 µM,26%
same,growth inhibition,[11]; at 1.2 µM,-1%
same,growth inhibition,[11]; at 3.7 µM,1%
same,growth inhibition,[11]; at 11.0 µM,-2%
same,growth inhibition,[11]; at 33.0 µM,15%
same,growth inhibition,[11]; at 100.0 µM,35%
same,growth inhibition,[12]; at 1.2 µM,49%
same,growth inhibition,[12]; at 3.7 µM,69%
same,growth inhibition,[12]; at 11.0 µM,78% (active)
same,growth inhibition,[12]; at 33.0 µM,86% (active)
same,growth inhibition,[12]; at 100.0 µM,89% (active)
same,growth inhibition,[13]; [17],82% (active)
same,growth inhibition,[13]; [18],94% (active)
same,growth inhibition,[13]; at 50.0 µM,95.3% (active)
same,growth inhibition,[14]; at 1.2 µM,95% (active)
same,growth inhibition,[14]; at 3.7 µM,96% (active)
same,growth inhibition,[14]; at 11.0 µM,96% (active)
same,growth inhibition,[14]; at 33.0 µM,95% (active)
same,growth inhibition,[14]; at 100.0 µM,94% (active)
CC1=C(CO)C2=C(C)C3(CC3)[C@@](C)(O)C(=O)C2=C1,growth inhibition,[1]; at 1.2 µM,1%
same,growth inhibition,[1]; at 3.7 µM,9%
same,growth inhibition,[1]; at 11.0 µM,27%
same,growth inhibition,[1]; at 33.0 µM,52%
same,growth inhibition,[1]; at 100.0 µM,81% (active)
same,growth inhibition,[2]; at 1.2 µM,0%
same,growth inhibition,[2]; at 3.7 µM,-1%
same,growth inhibition,[2]; at 11.0 µM,-1%
same,growth inhibition,[2]; at 33.0 µM,0%
same,growth inhibition,[2]; at 100.0 µM,-13%
same,growth inhibition,[3]; at 1.2 µM,-2%
same,growth inhibition,[3]; at 3.7 µM,0%
same,growth inhibition,[3]; at 11.0 µM,0%
same,growth inhibition,[3]; at 33.0 µM,2%
same,growth inhibition,[3]; at 100.0 µM,0%
same,growth inhibition,[15]; at 1.2 µM,-2%
same,growth inhibition,[15]; at 3.7 µM,-1%
same,growth inhibition,[15]; at 11.0 µM,-1%
same,growth inhibition,[15]; at 33.0 µM,-1%
same,growth inhibition,[15]; at 100.0 µM,0%
same,growth inhibition,[4]; at 1.2 µM,1%
same,growth inhibition,[4]; at 3.7 µM,3%
same,growth inhibition,[4]; at 11.0 µM,13%
same,growth inhibition,[4]; at 33.0 µM,42%
same,growth inhibition,[4]; at 50.0 µM,14%
same,growth inhibition,[4]; at 100.0 µM,79% (active)
same,growth inhibition,[5]; at 1.2 µM,0%
same,growth inhibition,[5]; at 3.7 µM,-1%
same,growth inhibition,[5]; at 11.0 µM,1%
same,growth inhibition,[5]; at 33.0 µM,19%
same,growth inhibition,[5]; at 50.0 µM,-0.75%
same,growth inhibition,[5]; at 100.0 µM,66%
same,growth inhibition,[6]; at 1.2 µM,0%
same,growth inhibition,[6]; at 3.7 µM,-2%
same,growth inhibition,[6]; at 11.0 µM,5%
same,growth inhibition,[6]; at 33.0 µM,19%
same,growth inhibition,[6]; at 100.0 µM,59%
same,growth inhibition,[7]; at 50.0 µM,43.9%
same,growth inhibition,[8]; at 1.2 µM,-7%
same,growth inhibition,[8]; at 3.7 µM,-6%
same,growth inhibition,[8]; at 11.0 µM,-13%
same,growth inhibition,[8]; at 33.0 µM,-11%
same,growth inhibition,[8]; at 100.0 µM,-2%
same,growth inhibition,[9]; at 50.0 µM,18.3%
same,growth inhibition,[16]; at 1.2 µM,-4%
same,growth inhibition,[16]; at 3.7 µM,-5%
same,growth inhibition,[16]; at 11.0 µM,-8%
same,growth inhibition,[16]; at 33.0 µM,-14%
same,growth inhibition,[16]; at 50.0 µM,-40.2%
same,growth inhibition,[16]; at 100.0 µM,-13%
same,growth inhibition,[10]; at 1.2 µM,-2%
same,growth inhibition,[10]; at 3.7 µM,0%
same,growth inhibition,[10]; at 11.0 µM,-1%
same,growth inhibition,[10]; at 33.0 µM,-1%
same,growth inhibition,[10]; at 100.0 µM,3%
same,growth inhibition,[12]; at 1.2 µM,4%
same,growth inhibition,[12]; at 3.7 µM,11%
same,growth inhibition,[12]; at 11.0 µM,29%
same,growth inhibition,[12]; at 33.0 µM,55%
same,growth inhibition,[12]; at 100.0 µM,78% (active)
same,growth inhibition,[13]; at 50.0 µM,0.3%
same,growth inhibition,[14]; at 1.2 µM,44%
same,growth inhibition,[14]; at 3.7 µM,82% (active)
same,growth inhibition,[14]; at 11.0 µM,90% (active)
same,growth inhibition,[14]; at 33.0 µM,93% (active)
same,growth inhibition,[14]; at 100.0 µM,94% (active)
